Laboratory results taken from paper PMC5700166.
Positions count from the first letter of the chain named.

Assays:
Test in all cases: protein-binding microarray (PBM); PBM: ~300 nM protein, 6 mM HEPES pH 7.8, 80 mM KCl, 0.5 mM EDTA, 0.5 mM EGTA, 6% glycerol, 35 ng/ul poly-dIdC, 1% milk, 1 h, room temperature; Ap Aiptasia and Nv Nematostella (sea anemones) / Co Capsaspora / Aq Amphimedon (sponge) / Dm Drosophila / Hu human; RHD is the Rel homology domain; high values mean tight binding
Conditions in all cases: dsDNA, one strand shown
GST-Ap-NF-kB RHD = target: T1, GST-Ap-NF-kB RHD (Exaiptasia pallida (Aiptasia), UniProt A0A913YAJ5 2-422)
T1 sequence: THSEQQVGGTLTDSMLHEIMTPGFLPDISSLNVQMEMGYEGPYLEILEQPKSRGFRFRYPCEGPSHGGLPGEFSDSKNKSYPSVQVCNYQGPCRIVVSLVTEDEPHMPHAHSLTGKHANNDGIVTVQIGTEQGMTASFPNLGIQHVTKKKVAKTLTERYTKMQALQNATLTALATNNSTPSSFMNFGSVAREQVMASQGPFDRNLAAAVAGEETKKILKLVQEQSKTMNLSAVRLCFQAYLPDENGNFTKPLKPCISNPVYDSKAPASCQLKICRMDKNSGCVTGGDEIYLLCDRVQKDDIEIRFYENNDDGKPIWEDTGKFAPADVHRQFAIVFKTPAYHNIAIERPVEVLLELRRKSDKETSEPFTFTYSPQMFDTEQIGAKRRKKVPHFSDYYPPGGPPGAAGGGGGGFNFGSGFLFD

[1] = target: T2, GST-Nv-NF-kB (Cys allele) (Nematostella vectensis, UniProt E5G601 2-411)
T2 sequence: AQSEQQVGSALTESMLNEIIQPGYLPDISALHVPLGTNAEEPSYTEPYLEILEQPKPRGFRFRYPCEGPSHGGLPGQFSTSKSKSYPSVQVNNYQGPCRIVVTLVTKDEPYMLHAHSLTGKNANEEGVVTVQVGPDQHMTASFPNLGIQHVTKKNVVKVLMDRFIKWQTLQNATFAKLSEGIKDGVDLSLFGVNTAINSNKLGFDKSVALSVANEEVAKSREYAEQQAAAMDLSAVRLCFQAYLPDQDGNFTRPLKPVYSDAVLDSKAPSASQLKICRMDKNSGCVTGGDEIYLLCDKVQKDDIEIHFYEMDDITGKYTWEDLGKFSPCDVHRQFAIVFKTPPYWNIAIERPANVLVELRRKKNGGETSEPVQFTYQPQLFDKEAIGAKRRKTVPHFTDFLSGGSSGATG

[2] = target: T3, GST-Nv-NF-kB (Ser allele) (Nematostella vectensis, UniProt A7UNT2 2-411)
T3 sequence: T2 sequence with Q21R, C66S, S207N, E215Q, V217A, E225K, A268E, D399E

GST-Co-NF-kB = target: T4, GST-Co-NF-kB (Capsaspora owczarzaki, UniProt F1ARL5 200-546)
T4 sequence: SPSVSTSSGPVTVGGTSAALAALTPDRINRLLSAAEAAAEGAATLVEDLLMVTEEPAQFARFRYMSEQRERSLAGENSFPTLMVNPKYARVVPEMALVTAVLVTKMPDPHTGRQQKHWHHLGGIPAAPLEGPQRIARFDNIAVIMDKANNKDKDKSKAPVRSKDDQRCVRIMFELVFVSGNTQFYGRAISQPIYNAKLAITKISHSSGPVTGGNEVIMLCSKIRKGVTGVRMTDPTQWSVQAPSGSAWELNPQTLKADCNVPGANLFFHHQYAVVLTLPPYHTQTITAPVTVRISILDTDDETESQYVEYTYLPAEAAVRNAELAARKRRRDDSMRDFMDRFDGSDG

GST-Dm-Relish = target: T5, GST-Dm-Relish (Drosophila melanogaster, UniProt Q94527 99-473)
T5 sequence: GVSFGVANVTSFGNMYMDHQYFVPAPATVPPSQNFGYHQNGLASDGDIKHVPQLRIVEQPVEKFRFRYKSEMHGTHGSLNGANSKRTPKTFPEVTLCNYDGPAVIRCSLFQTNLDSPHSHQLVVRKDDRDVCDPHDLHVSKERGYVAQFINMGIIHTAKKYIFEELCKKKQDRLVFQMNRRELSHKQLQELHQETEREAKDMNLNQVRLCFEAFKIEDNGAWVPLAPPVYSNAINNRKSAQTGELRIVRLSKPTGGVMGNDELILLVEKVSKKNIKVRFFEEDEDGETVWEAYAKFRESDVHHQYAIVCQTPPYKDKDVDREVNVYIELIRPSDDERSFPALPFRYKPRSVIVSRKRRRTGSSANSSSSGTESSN

GST-Aq-NF-kB = target: T6, GST-Aq-NF-kB (Amphimedon queenslandica, UniProt A9Y5G7 2-389)
T6 sequence: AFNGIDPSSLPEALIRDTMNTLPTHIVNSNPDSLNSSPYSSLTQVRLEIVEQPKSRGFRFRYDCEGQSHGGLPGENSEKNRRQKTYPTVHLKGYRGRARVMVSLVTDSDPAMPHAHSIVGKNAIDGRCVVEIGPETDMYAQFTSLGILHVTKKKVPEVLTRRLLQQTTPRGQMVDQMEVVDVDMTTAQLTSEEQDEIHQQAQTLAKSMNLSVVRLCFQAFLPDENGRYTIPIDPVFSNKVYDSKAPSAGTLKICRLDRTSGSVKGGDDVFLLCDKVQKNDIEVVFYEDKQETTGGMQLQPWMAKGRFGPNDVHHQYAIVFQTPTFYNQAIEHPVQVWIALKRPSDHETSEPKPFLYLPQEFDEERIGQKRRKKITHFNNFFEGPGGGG

GST-Hu-p50 = GST-Hu-p50 (Homo sapiens, UniProt P19838 7-356)
Chain of GST-Hu-p50 (P19838 7-356): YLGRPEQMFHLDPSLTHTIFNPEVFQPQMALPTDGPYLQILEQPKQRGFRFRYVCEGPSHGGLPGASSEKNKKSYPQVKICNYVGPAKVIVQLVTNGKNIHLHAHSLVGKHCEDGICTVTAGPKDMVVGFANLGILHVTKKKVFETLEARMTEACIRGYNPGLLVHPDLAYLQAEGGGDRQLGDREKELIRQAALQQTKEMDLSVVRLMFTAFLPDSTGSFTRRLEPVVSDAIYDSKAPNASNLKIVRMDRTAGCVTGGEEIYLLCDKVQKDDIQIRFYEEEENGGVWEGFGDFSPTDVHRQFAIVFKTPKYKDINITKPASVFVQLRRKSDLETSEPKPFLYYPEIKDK

Row | Sequence | binding signal (GST-Ap-NF-kB RHD) | binding signal [1] | binding signal [2] | binding signal (GST-Co-NF-kB) | binding signal (GST-Dm-Relish) | binding signal (GST-Aq-NF-kB) | binding signal (GST-Hu-p50)
1 | CCGATTAACATCAAAATTCCCCTTGATGTTAATCGGGTCTTGATTCGCTTGACGCTGCTG | 10.1 z-score | 12.5 z-score | 14.2 z-score | 7.63 z-score | 9.78 z-score | 9.63 z-score | 8.23 z-score
2 | CCGATTAACATCAGGGGGCGGGATGATGTTAATCGGGTCTTGATTCGCTTGACGCTGCTG | 3.64 z-score | 4 z-score | 3.53 z-score | 2.28 z-score | 3.49 z-score | 4.03 z-score | 4.21 z-score
3 | CCGATTAACATCACGGGGGAAAATGATGTTAATCGGGTCTTGATTCGCTTGACGCTGCTG | 6.86 z-score | 6.21 z-score | 9.47 z-score | 11.7 z-score | 4.45 z-score | 5.8 z-score | 6.51 z-score
4 | CCGATTAACATCAGGGACCCCCCTGATGTTAATCGGGTCTTGATTCGCTTGACGCTGCTG | 8.29 z-score | 5.59 z-score | 4.4 z-score | 2.66 z-score | 9.78 z-score | 8.21 z-score | 5.07 z-score
5 | CCGATTAACATCAGGGGGTTTCATGATGTTAATCGGGTCTTGATTCGCTTGACGCTGCTG | 8.25 z-score | 7.15 z-score | 7.35 z-score | 2.56 z-score | 8.76 z-score | 6.59 z-score | 6.6 z-score
6 | CCGATTAACATCAGGGGAAGAACTGATGTTAATCGGGTCTTGATTCGCTTGACGCTGCTG | 4.9 z-score | 5.96 z-score | 6.48 z-score | 6.9 z-score | 9.56 z-score | 5.61 z-score | 4.93 z-score
7 | CCGATTAACATCAAAATCCCCCATGATGTTAATCGGGTCTTGATTCGCTTGACGCTGCTG | 9.1 z-score | 9.28 z-score | 10.2 z-score | 6.67 z-score | 8.88 z-score | 7.37 z-score | 7.45 z-score
8 | CCGATTAACATCAAGGGAAATCCTGATGTTAATCGGGTCTTGATTCGCTTGACGCTGCTG | 5.35 z-score | 7.47 z-score | 6.52 z-score | 3.33 z-score | 6.05 z-score | 6.57 z-score | 4.65 z-score
9 | CCGATTAACATCAGGGGAATCAATGATGTTAATCGGGTCTTGATTCGCTTGACGCTGCTG | 5.46 z-score | 6.47 z-score | 8.04 z-score | 5.78 z-score | 5.48 z-score | 4.26 z-score | 4.98 z-score
10 | CCGATTAACATCAGAATCCCCCCTGATGTTAATCGGGTCTTGATTCGCTTGACGCTGCTG | 9.22 z-score | 7.84 z-score | 8.55 z-score | 7.63 z-score | 8.81 z-score | 7.37 z-score | 7.06 z-score
11 | CCGATTAACATCAGGACCTCCCCTGATGTTAATCGGGTCTTGATTCGCTTGACGCTGCTG | 5.62 z-score | 4.17 z-score | 2.85 z-score | 2.53 z-score | 5.19 z-score | 6.93 z-score | 3.65 z-score
12 | CCGATTAACATCAATTCCCCTGATGATGTTAATCGGGTCTTGATTCGCTTGACGCTGCTG | 6.84 z-score | 7.45 z-score | 9.02 z-score | 5.73 z-score | 3.81 z-score | 4.89 z-score | 5.75 z-score
13 | CCGATTAACATCAAAATCCCCCCTGATGTTAATCGGGTCTTGATTCGCTTGACGCTGCTG | 10.4 z-score | 9.21 z-score | 10.9 z-score | 8.91 z-score | 9.53 z-score | 8.11 z-score | 7.61 z-score
